Our source for the outcome, Potency and activity change, positive = activation values is PubChem BioAssay (Tox21).

Experiment [1] is described as follows: qHTS assay to identify small molecule antagonists of the estrogen related receptor signaling pathway with the pleiotropic PPARgamma coactivator (PGC) from Tox21 10K library - cell viability counter screen (AID 1224840; active means well fitted cell-killing curve with a large enough effect in the repeat runs, not every such curve was filed as active; further: nearly all actives have a fitted effect of over 40% in size). In short, it runs like this: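 Fluorescence read-out of CellTiter-Fluor viability reagent, added after cells had been exposed to compound in DMSO for 17.5 h at 37 C; 30 min development at 37 C/5% CO2. Cells: PGC/ERR line, 2,000/well.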
For orientation: Quantitative high-throughput screening tests each substance at several concentrations.

The nature of experiment [2]: qHTS assay to identify small molecule antagonists of the estrogen related receptor signaling pathway with the pleiotropic PPARgamma coactivator (PGC) from Tox21 10K library (AID 1224841; call rule not given here; further: actives are mostly falling curves and most rising ones were filed inactive; nearly all actives have a fitted effect of over 50% in size). In short, it runs like this: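 Luminescence read-out (One-Glo luciferase reagent, 30 min at room temperature) from PGC/ERR cells exposed to DMSO-dissolved test compounds for 18 h at 37 C; cells, 2,000 per well, had been preincubated 6 h before compound transfer.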

Experiment [3] can be described thus: qHTS assay to identify small molecule agonists of the estrogen related receptor signaling pathway with the pleiotropic PPARgamma coactivator (PGC) from Tox21 10K library (AID 1224842; active means well fitted curve in the direction sought with a large enough effect in the repeat runs; an effect the other way counts as inactive or inconclusive; further: nearly all actives have a fitted effect of over 15% in size). In short, it runs like this:
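PGC/ERR reporter cells (NTP line) were seeded 2,000 per well, rested 6 h at 37 C/5% CO2, then pin-dosed with compounds in DMSO for 18 h at 37 C; luciferase read by One-Glo luminescence after 30 min at room temperature.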

Experiment [4] can be described thus: qHTS assay to identify small molecule agonists of the hypoxia (HIF-1) signaling pathway - cell viability counter screen (AID 1224844). Further: nearly all actives have a fitted effect of over 50% in size. In short, it runs like this:
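CellTiter-Glo luminescence read-out, 30 min RT, taken in the same wells as the beta-lactamase HRE reporter assay; HRE-bla ME-180 cells, 0.5% dialyzed FBS, 17 hr compound treatment at 37C, 5% CO2.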

Experiment [5] in a line: qHTS assay to identify small molecule agonists of H2AX (AID 1224845; active means well fitted activation curve with a large enough effect in the signal ratio in the repeat runs, not every such curve was filed as active; the % refers to the signal ratio). In short, it runs like this: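 Wild-type CHO-K1 cells plated overnight, then exposed 3 hr at 37C to compounds at 15 concentrations (0.76% DMSO). Lysed, then HTRF anti-pH2AX(S139)-cryptate/anti-H2AX-d2 detection after 24 hr at room temperature; emissions 665 and 620 nm.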
Experiment [6] can be described thus: qHTS assay to identify small molecule agonists of H2AX - cell viability counter screen (AID 1224847). Further: top concentration of the series differs between compounds; nearly all actives have a fitted effect of over 30% in size. In short, it runs like this:
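Read-out: CellTiter-Glo luminescence, 30 min RT. Cells: wild-type CHO-K1, 1000/well, 10% FBS, plated overnight at 37C. Treatment: 15 concentrations, 3 hr, 37C, 0.76% DMSO.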

Experiment [7] is described as follows: qHTS assay to identify small molecule antagonists of the estrogen related receptor (ERR) signaling pathway from Tox21 library (AID 1224848; active means well fitted curve in the direction sought with a large enough effect in the repeat runs; an effect the other way counts as inactive or inconclusive; further: nearly all actives have a fitted effect of over 50% in size; further: potency means the concentration at half of the fitted maximal effect). In short, it runs like this: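 Tox21 10K compounds in DMSO tested for ERR pathway antagonism in NTP's ERR cell line; 18 h, 37 C exposure; ONE-Glo luminescence.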
Experiment [8] in a line: qHTS assay to identify small molecule agonists of the estrogen related receptor (ERR) signaling pathway from Tox21 library (AID 1224849). Further: nearly all actives have a fitted effect of over 15% in size. Conditions: ERR reporter cell line, ONE-Glo luciferase, 18 h; at 92.4 µM (top of the series) unless noted. In short, it runs like this:
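Luminescence readout (ONE-Glo, 30 min RT) after 18 h compound exposure at 37 C of NTP-supplied ERR reporter cells; cells were plated 6 h before compound addition by pin tool.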

A short description of experiment [9]: qHTS assay to identify small molecule agonists of the hypoxia (HIF-1) signaling pathway (AID 1224846; active means well fitted activation curve with a large enough effect in the signal ratio in the repeat runs, not every such curve was filed as active; the % refers to the signal ratio). In short, it runs like this: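 Beta-lactamase FRET read-out (CCF4-AM substrate) from ME-180 cells carrying an HRE-driven bla reporter, after 17 hrs compound exposure at 37C/5% CO2. Cells were seeded at 2,000 per well in 0.5% dialyzed FBS medium and preincubated 5 hrs.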

In experiment [10] the target is Thyrotropin receptor (Homo sapiens) (UniProt P16473). Kind of experiment: qHTS assay to identify small molecule agonists of the thyroid stimulating hormone receptor (TSHR) signaling pathway (AID 1224843). Further: nearly all actives have a fitted effect of over 45% in size. In short, it runs like this: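 Using 15 concentrations per compound in triplicate, cAMP production was monitored in TSHR-HEK293 cells after 30 min compound incubation at RT; HTRF reagents followed, with fluorescence intensity recorded after 1 h.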
Thyrotropin receptor (Homo sapiens), sequence (P16473 whole entry, looked up): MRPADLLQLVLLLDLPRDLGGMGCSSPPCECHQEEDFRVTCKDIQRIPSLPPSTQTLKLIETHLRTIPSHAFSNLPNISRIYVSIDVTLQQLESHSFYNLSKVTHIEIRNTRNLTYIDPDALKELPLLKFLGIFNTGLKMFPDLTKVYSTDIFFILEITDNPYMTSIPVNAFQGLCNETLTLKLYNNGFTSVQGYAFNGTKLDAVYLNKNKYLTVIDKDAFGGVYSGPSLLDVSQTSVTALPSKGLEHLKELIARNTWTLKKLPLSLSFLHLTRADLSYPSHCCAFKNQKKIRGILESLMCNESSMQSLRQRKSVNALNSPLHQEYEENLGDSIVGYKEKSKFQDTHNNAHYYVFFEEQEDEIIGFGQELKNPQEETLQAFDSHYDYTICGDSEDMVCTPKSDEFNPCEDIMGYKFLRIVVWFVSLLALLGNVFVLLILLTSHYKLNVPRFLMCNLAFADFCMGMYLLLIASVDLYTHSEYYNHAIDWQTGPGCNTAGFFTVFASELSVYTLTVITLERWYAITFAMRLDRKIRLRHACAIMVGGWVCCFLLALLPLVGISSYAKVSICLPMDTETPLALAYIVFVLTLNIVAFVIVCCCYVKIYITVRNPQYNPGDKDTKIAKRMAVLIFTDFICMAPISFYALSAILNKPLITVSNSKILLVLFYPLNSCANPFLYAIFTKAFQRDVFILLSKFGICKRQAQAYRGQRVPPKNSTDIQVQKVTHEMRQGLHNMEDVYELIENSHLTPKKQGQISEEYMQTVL

Values without a mark were called inactive. Inconclusive results are not listed. Activity calls are given as the source filed them. Unless noted, the call rests on the fitted dose curve.
On the % scale 0 is the no-effect control and ±100 the full control effect.

For the molecule `c1ccc2c(CC3=NCCN3)cccc2c1`, the call in experiment [1], in experiment [2], in [3], in [4], in experiment [5] and in experiment [6] was inactive. For the same molecule, the Potency result in experiment [7] was “inactive”. Moreover, the activity change, positive = activation in experiment [8] is 4.17% [at 42.5 µM].

`Cn1nnc2c(C(N)=O)ncn2c1=O`: the result in experiment [1], in experiment [2], in [3], in experiment [4], in [9] and in experiment [6] was inactive. Besides, the Potency result in experiment [7] is “inactive”. The activity change, positive = activation in experiment [8] was -0.988% [at 42.5 µM].

Regarding `C/C=C(\C)C(=O)OCCc1ccccc1`, the result in experiment [1], in experiment [2], in experiment [3], in [5], in experiment [9] and in experiment [6] was inactive. Besides, the Potency result in [7] is “inactive”. Further, the activity change, positive = activation in experiment [8] was 9.96%.

Take `O=C(CCCCC(=O)Nc1c(I)cc(I)c(C(=O)O)c1I)Nc1c(I)cc(I)c(C(=O)O)c1I`: the outcome in experiment [1], in experiment [3] and in experiment [6] was inactive. In experiment [7], the Potency was 21.1 µM (active). In [8], the activity change, positive = activation is -37% [at 42.5 µM].

`c1ccc(-c2nn[nH]n2)cc1`: the call in [1], in [2], in experiment [3], in experiment [4], in [5] and in experiment [9] was inactive. For the same molecule, the Potency entry in [7] was “inactive”. The activity change, positive = activation in [8] is 8.29%.

In the case of `C=C(C)C1CC=C(C)C(=O)C1` (stereo not drawn), the result in experiment [1], in experiment [10], in experiment [4], in experiment [5], in experiment [9] and in [6] was inactive.

In the case of `c1ccc(B(c2ccccc2)c2ccccc2)cc1`, the molecule was classed as inactive in [1], in [2], in experiment [3], in [4], in experiment [5] and in [9]. Besides, the result in [6] was inactive. In experiment [7], the Potency entry is “inactive”.

In the case of `COc1cc(OC)nc(O[C@H](C(=O)O)C(OC)(c2ccccc2)c2ccccc2)n1`, the outcome in experiment [1], in experiment [10], in experiment [4], in experiment [5] and in experiment [9] was inactive.

As for `C=CC(=O)CCCCC`, the result in experiment [1], in experiment [10], in experiment [4], in [5], in [9] and in [6] was inactive.

Turning to `CCCCCCC1(C)CCC(=O)O1` (stereo not drawn), the molecule was classed as inactive in experiment [1], in [10], in [4], in experiment [5] and in experiment [9].

For the molecule `COc1cc2c(cc1OC)C(=O)C(CC1CCN(Cc3ccccc3)CC1)C2` (stereo not drawn), the result in experiment [1], in experiment [2], in experiment [10], in experiment [5], in experiment [9] and in experiment [6] was inactive. In addition, the Potency result in experiment [7] was “inactive”. The activity change, positive = activation in experiment [8] was 2.42% [at 42.5 µM].

As for `CCCC(=O)OCCC(C)CCC=C(C)C` (stereo not drawn), the outcome in [1], in experiment [2], in [3], in [4], in [5] and in experiment [9] was inactive. The result in [6] was inactive. Besides, the Potency result in experiment [7] was “inactive”. The activity change, positive = activation in experiment [8] is -4.9%.

For `CC1CCc2c(N3CCC(O)CC3)c(F)cc3c(=O)c(C(=O)O)cn1c23` (stereo not drawn), the molecule was classed as inactive in [1], in [3], in experiment [4], in [5], in [9] and in experiment [6]. Besides, the activity change, positive = activation in experiment [8] is -17.9% [at 42.5 µM].

In the case of `CCCCCCCCCCCCCBr`, the molecule was classed as inactive in [1], in [2], in [3], in [4], in experiment [5] and in experiment [9]. The outcome in experiment [6] was inactive. Moreover, the Potency result in experiment [7] was “inactive”. Also, the activity change, positive = activation in experiment [8] was 3.01%.

Consider `CC(=O)CCC1=C(C)CCCC1(C)C`, for which the outcome in experiment [1], in experiment [10], in [4], in experiment [5], in experiment [9] and in experiment [6] was inactive.

Turning to `O=Cc1ccccc1Cl`, the molecule was called inactive in [1], in experiment [2], in experiment [3], in experiment [5], in [9] and in [6]. Moreover, the Potency entry in experiment [7] is “inactive”. Also, the activity change, positive = activation in experiment [8] was 4.09%.

For `COc1nc(N)nc2nc[nH]c12`, the molecule was classed as inactive in [1], in experiment [3], in experiment [10], in [4], in experiment [5] and in [9]. Besides, the outcome in experiment [6] was inactive. The Potency entry in [7] was “inactive”. Besides, the activity change, positive = activation in [8] was 0.367%.

On to `c1ccc2cnccc2c1`, for which the molecule was called inactive in experiment [1], in experiment [3], in [4], in [5], in experiment [9] and in [6]. Further, the Potency result in [7] is “inactive”. For the same molecule, the activity change, positive = activation in [8] is 7.4%.

For the molecule `COc1ccc(CCO)cc1`, the call in experiment [1], in [10], in [4], in experiment [5] and in experiment [9] was inactive.

For `CC1=C(C(=O)O)N2C(=O)[C@@H](NC(=O)[C@H](N)c3ccccc3)[C@H]2SC1`, the call in [1], in [2], in experiment [3], in experiment [4], in [5] and in experiment [6] was inactive. The Potency result in experiment [7] is “inactive”. Besides, in [8], the activity change, positive = activation was 5.12% [at 42.5 µM].

In the case of `CC1c2ccccc2CN1NC(=O)c1ccc(Cl)c(S(N)(=O)=O)c1` (stereo not drawn), the result in experiment [1], in experiment [3], in [10], in [4], in experiment [5] and in experiment [9] was inactive. The outcome in experiment [6] was inactive. Besides, in [7], the Potency result is “inactive”. In addition, the activity change, positive = activation in experiment [8] is 3.24% [at 42.5 µM].

For the molecule `CCC(=O)c1c(O)cc(O)cc1O`, the outcome in experiment [1], in experiment [3], in experiment [10], in [4], in experiment [5] and in experiment [9] was inactive. The outcome in experiment [6] was inactive. Also, the activity change, positive = activation in experiment [8] was -13.5% [at 42.5 µM].

Consider `CC(C)(C)NC[C@H](O)COc1cccc2c1CCCC2=O`, for which the molecule was called inactive in experiment [1], in experiment [2], in experiment [3], in [4], in experiment [5] and in [6]. The Potency result in [7] was “inactive”. The activity change, positive = activation in experiment [8] was 4.14% [at 42.5 µM].

Consider `CCC(C(=O)OCCN1CCOC(c2ccccc2)C1C)c1ccccc1` (stereo not drawn), for which the result in [1], in experiment [3], in [4], in experiment [5] and in experiment [9] was inactive. For the same molecule, the activity change, positive = activation in experiment [8] was -23.3% [at 42.5 µM].

For `CCC(=O)CC`, the call in experiment [1], in [2], in experiment [3], in [4], in [5] and in experiment [9] was inactive. Also, in experiment [6], the call was inactive. In addition, in experiment [7], the Potency result was “inactive”. For the same molecule, in [8], the activity change, positive = activation was 4.37%.

As to `Nc1nc(-c2ccccc2)c(Br)c(=O)[nH]1`, the molecule was classed as inactive in experiment [1], in experiment [3], in experiment [10], in experiment [4], in experiment [5] and in experiment [9]. Further, the molecule was called inactive in experiment [6]. In addition, in [7], the Potency entry was “inactive”. Further, in experiment [8], the activity change, positive = activation was -6.57% [at 42.5 µM].
